# Experimental data: publication PMC7862700, “An all-to-all approach to the identification of sequence-specific readers for epigenetic DNA modifications on cytosine”
# How the values were obtained:
# Experiment in all cases: DAPPL (digital affinity profiling via proximity ligation, sequencing); 10 mM Tris-HCl pH 7.5, 50 mM NaCl, 1 mM DTT, 4% glycerol, room temperature, 30 min; GST-TFs on glutathione beads, 16-mer random dsDNA library, 0.1% formaldehyde crosslink after washing; high values mean tight binding
# FEV = target: T1, FEV (Homo sapiens, UniProt Q99581 1-238); conditions: protein: recombinant; tags: N-terminal GST; dsDNA, one strand shown
# T1 sequence: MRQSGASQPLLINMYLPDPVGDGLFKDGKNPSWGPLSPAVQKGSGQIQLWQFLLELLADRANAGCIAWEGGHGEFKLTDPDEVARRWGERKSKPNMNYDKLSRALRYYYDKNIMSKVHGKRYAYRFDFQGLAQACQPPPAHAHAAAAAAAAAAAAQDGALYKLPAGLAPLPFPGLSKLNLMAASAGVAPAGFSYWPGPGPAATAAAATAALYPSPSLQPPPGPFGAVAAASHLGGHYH
# Procedure, shortened: (§1)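 After expression in yeast as GST fusions, human transcription factors were bound to glutathione beads, DNA-barcoded and mixed with a tag-only sample. The pools were incubated with 200 nmole of a 16-mer random double-stranded DNA library in Tris/NaCl/DTT/glycerol buffer (30 min, room temperature), washed and crosslinked with 0.1% formaldehyde. Proximity ligation with BsaI/T4 ligase ran for 1 h at 37 °C, before PCR amplification and sequencing on an Illumina NextSeq500. Binding signal is a hexamer's read frequency for a factor divided by its frequency for the tag-only sample.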
# ETV5 = ETV5 (Homo sapiens, UniProt P41161 1-510); conditions: protein: recombinant; tags: N-terminal GST; dsDNA, one strand shown
# Procedure, shortened: as §1
# HSF1 = HSF1 (Homo sapiens, UniProt Q00613 1-529); conditions: protein: recombinant; tags: N-terminal GST; chain copies: 3; dsDNA, one strand shown
# Procedure, shortened: as §1
# SPIC = target: T2, SPIC (Homo sapiens, UniProt Q8N5J4 1-248); conditions: protein: recombinant; tags: N-terminal GST; dsDNA, one strand shown
# T2 sequence: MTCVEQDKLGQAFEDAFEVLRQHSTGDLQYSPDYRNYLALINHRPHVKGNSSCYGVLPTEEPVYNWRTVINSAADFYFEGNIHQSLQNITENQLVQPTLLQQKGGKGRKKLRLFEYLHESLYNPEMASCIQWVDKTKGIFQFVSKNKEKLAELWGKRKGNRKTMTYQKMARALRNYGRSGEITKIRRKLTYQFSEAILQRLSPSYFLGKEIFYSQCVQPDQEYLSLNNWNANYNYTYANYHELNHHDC
# Procedure, shortened: as §1
# ELF4 = ELF4 (Homo sapiens, UniProt Q99607 1-663); conditions: protein: recombinant; tags: N-terminal GST; dsDNA, one strand shown
# Procedure, shortened: as §1
# ELK4 = target: T3, ELK4 (Homo sapiens, UniProt P28324-2 1-405); conditions: protein: recombinant; tags: N-terminal GST; dsDNA, one strand shown
# T3 sequence: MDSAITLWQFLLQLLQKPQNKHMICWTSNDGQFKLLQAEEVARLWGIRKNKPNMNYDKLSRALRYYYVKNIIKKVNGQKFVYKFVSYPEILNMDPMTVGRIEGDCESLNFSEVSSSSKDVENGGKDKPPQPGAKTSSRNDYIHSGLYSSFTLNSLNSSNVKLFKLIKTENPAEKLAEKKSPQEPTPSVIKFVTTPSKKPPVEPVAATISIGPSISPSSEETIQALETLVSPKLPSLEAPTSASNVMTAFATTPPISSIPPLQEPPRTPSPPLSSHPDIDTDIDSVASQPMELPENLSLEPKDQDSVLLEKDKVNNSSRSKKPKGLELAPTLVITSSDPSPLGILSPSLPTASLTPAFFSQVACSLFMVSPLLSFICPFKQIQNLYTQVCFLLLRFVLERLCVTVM
# Procedure, shortened: as §1
# ETV2 = target: T4, ETV2 (Homo sapiens, UniProt O00321 1-342); conditions: protein: recombinant; tags: N-terminal GST; dsDNA, one strand shown
# T4 sequence: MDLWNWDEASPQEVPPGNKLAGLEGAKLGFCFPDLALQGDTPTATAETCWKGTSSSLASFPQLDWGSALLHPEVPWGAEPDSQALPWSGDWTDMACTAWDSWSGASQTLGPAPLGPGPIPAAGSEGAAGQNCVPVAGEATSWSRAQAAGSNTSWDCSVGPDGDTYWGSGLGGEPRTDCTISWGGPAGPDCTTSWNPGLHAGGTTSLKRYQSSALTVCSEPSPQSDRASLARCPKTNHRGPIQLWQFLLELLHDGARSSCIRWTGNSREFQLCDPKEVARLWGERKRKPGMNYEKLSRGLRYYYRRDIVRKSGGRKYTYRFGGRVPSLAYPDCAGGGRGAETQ
# Procedure, shortened: as §1
# ELF3 = target: T5, ELF3 (Homo sapiens, UniProt P78545 1-371); conditions: protein: recombinant; tags: N-terminal GST; dsDNA, one strand shown
# T5 sequence: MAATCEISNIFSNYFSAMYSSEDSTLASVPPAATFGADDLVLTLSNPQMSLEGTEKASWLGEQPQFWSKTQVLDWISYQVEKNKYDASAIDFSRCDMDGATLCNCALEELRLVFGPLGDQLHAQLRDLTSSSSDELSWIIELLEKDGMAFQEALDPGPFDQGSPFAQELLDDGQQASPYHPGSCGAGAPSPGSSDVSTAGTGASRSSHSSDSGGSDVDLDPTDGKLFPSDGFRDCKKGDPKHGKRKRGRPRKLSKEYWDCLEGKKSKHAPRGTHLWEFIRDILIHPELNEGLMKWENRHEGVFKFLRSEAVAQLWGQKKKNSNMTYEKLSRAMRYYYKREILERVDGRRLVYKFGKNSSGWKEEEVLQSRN
# Procedure, shortened: as §1
# CRX = CRX (Homo sapiens, UniProt O43186 1-299); conditions: protein: recombinant; tags: N-terminal GST; dsDNA, one strand shown
# Procedure, shortened: as §1
# ETV1 = ETV1 (Homo sapiens, UniProt P50549 1-477); conditions: protein: recombinant; tags: N-terminal GST; dsDNA, one strand shown
# Procedure, shortened: as §1
# ERF = target: T6, ERF (Homo sapiens, UniProt P50548 1-548); conditions: protein: recombinant; tags: N-terminal GST; dsDNA, one strand shown
# T6 sequence: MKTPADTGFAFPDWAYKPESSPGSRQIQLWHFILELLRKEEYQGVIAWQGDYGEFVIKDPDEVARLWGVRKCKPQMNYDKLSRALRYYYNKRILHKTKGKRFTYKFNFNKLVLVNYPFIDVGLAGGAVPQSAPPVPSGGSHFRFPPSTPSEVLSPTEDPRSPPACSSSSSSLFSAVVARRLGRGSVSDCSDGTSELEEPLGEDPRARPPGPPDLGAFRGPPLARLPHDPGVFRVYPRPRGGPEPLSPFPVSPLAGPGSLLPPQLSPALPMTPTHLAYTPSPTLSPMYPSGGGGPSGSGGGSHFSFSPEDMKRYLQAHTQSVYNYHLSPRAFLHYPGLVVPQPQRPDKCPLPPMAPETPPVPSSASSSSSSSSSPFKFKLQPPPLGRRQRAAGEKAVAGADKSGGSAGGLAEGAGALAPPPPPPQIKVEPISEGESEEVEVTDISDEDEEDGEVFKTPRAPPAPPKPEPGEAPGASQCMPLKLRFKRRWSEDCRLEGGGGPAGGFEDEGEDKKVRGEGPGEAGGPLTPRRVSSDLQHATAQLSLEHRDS
# Procedure, shortened: as §1
# ETV3L = target: T7, ETV3L (Homo sapiens, UniProt Q6ZN32 1-361); conditions: protein: recombinant; tags: N-terminal GST; dsDNA, one strand shown
# T7 sequence: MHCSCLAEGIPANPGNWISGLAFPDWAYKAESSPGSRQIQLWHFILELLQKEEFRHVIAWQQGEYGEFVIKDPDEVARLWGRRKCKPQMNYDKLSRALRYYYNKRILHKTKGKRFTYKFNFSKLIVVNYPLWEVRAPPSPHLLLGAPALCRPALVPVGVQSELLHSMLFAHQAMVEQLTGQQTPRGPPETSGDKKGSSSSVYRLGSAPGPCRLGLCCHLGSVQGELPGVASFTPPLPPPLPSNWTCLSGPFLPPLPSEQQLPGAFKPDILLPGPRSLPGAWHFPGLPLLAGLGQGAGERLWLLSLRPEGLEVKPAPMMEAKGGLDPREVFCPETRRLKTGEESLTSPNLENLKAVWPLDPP
# Procedure, shortened: as §1
# ETS2 = target: T8, ETS2 (Homo sapiens, UniProt P15036 1-469); conditions: protein: recombinant; tags: N-terminal GST; dsDNA, one strand shown
# T8 sequence: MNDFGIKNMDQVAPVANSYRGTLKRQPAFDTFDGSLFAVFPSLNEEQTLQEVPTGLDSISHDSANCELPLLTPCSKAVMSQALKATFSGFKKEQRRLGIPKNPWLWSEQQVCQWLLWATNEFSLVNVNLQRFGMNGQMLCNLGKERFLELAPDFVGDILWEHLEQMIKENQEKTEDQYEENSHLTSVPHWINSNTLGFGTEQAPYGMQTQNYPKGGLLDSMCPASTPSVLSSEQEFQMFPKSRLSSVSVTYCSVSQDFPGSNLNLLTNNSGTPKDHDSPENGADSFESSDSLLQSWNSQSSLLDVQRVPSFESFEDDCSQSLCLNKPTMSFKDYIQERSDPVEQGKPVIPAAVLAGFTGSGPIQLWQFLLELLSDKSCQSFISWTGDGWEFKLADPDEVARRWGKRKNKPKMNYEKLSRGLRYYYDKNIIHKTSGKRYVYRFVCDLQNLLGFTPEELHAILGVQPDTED
# Procedure, shortened: as §1
# SPDEF = target: T9, SPDEF (Homo sapiens, UniProt O95238 1-335); conditions: protein: recombinant; tags: N-terminal GST; dsDNA, one strand shown
# T9 sequence: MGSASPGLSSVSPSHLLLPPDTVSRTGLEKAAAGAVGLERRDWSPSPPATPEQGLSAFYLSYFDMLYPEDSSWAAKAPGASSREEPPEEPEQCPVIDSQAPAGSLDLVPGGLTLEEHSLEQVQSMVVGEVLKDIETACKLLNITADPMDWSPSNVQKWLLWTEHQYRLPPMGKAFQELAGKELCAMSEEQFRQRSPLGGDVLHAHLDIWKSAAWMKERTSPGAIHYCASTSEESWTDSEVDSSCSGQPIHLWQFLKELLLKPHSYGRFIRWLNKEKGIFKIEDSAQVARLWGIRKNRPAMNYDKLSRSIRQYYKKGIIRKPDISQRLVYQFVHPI
# Procedure, shortened: as §1
# ETV7 = target: T10, ETV7 (Homo sapiens, UniProt Q9Y603 1-341); conditions: protein: recombinant; tags: N-terminal GST; dsDNA, one strand shown
# T10 sequence: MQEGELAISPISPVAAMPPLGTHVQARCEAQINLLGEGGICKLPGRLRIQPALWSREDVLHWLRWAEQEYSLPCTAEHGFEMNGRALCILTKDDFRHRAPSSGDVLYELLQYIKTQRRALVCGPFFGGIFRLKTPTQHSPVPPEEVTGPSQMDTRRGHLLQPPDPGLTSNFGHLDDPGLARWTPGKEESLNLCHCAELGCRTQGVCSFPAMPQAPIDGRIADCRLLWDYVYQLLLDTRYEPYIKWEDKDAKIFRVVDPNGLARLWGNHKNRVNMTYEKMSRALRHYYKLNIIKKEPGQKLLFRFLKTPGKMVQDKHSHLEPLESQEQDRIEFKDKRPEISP
# Procedure, shortened: as §1
# ELF5 = target: T11, ELF5 (Homo sapiens, UniProt Q9UKW6-2 1-255); conditions: protein: recombinant; tags: N-terminal GST; dsDNA, one strand shown
# T11 sequence: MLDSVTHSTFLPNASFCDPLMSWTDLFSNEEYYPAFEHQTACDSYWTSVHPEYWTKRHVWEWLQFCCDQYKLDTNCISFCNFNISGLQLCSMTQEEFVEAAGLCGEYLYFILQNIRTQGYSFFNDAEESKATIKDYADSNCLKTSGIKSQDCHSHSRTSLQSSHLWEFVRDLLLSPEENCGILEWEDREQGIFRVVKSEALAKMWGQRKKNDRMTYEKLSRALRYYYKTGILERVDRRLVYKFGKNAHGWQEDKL
# Procedure, shortened: as §1
# ETV3 = target: T12, ETV3 (Homo sapiens, UniProt P41162-2 1-143); conditions: protein: recombinant; tags: N-terminal GST; dsDNA, one strand shown
# T12 sequence: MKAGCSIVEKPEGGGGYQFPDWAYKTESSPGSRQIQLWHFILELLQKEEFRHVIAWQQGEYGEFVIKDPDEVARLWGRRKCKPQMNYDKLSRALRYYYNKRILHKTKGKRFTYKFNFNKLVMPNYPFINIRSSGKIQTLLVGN
# Procedure, shortened: as §1
# ETV6 = ETV6 (Homo sapiens, UniProt P41212 1-452); conditions: protein: recombinant; tags: N-terminal GST; dsDNA, one strand shown
# Procedure, shortened: as §1
# ELF4, sequence (Q99607 whole entry): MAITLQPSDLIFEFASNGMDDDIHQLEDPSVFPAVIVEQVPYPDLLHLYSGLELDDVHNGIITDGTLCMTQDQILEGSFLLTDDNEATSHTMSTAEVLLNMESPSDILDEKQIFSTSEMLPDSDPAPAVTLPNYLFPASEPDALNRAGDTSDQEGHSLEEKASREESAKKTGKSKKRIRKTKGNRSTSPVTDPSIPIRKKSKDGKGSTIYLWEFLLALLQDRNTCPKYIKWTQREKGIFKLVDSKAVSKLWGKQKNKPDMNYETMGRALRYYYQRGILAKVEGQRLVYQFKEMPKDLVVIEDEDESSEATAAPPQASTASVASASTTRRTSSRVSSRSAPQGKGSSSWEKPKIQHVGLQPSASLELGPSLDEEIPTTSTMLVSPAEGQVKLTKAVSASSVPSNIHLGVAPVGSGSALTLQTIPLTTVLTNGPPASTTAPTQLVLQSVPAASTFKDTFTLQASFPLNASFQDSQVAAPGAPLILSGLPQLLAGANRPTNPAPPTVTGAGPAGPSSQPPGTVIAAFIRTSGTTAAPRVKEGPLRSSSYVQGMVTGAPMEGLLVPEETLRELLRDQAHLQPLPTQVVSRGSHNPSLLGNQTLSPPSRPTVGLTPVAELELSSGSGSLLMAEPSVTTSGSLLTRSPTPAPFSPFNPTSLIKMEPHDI
# CRX, sequence (O43186 whole entry): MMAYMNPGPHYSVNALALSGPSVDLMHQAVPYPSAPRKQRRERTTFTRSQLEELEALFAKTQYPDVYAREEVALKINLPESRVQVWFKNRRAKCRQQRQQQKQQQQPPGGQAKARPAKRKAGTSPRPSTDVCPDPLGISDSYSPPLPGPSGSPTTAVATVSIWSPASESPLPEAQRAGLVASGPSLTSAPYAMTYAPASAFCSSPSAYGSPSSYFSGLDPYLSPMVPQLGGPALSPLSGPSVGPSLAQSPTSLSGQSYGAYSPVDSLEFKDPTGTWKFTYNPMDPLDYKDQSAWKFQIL
# ETV1, sequence (P50549 whole entry): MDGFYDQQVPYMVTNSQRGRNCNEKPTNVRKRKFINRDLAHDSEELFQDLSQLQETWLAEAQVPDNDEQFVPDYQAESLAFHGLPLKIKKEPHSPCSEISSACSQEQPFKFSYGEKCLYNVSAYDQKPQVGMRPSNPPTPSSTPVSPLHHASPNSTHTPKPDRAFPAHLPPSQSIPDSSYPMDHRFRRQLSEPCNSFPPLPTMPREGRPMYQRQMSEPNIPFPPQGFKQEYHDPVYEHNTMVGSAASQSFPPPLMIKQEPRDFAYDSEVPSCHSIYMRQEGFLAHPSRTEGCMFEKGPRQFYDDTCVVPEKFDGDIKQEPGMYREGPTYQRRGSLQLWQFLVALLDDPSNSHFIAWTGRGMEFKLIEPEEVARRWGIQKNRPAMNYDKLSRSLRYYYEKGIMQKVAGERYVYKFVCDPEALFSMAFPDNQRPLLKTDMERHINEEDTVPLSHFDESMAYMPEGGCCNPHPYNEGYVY
# ETV6, sequence (P41212 whole entry): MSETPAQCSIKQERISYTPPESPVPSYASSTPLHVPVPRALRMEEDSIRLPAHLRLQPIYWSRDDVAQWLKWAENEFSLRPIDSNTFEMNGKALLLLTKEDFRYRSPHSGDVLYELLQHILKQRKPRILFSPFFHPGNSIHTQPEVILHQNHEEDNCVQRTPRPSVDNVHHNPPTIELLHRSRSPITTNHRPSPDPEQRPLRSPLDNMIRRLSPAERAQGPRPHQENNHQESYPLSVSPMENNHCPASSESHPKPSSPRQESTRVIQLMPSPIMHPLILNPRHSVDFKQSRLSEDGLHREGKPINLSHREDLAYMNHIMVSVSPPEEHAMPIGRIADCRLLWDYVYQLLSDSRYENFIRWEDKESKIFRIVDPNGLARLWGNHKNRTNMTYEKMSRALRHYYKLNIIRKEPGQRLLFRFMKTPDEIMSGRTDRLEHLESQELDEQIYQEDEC
# ETV5, sequence (P41161 whole entry): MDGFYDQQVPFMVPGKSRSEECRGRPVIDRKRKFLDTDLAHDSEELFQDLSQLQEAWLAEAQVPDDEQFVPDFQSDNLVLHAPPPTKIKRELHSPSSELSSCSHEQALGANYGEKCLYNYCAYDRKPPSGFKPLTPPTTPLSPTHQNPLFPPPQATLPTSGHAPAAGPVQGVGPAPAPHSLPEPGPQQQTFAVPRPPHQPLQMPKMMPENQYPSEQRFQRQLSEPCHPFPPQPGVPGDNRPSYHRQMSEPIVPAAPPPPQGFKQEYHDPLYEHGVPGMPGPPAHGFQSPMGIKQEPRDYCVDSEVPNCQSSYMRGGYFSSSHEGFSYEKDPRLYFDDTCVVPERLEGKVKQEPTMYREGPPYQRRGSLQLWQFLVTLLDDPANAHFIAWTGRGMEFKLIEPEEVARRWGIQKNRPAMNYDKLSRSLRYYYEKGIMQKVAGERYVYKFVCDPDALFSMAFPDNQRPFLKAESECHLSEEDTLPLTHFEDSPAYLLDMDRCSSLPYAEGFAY
# HSF1, sequence (Q00613 whole entry): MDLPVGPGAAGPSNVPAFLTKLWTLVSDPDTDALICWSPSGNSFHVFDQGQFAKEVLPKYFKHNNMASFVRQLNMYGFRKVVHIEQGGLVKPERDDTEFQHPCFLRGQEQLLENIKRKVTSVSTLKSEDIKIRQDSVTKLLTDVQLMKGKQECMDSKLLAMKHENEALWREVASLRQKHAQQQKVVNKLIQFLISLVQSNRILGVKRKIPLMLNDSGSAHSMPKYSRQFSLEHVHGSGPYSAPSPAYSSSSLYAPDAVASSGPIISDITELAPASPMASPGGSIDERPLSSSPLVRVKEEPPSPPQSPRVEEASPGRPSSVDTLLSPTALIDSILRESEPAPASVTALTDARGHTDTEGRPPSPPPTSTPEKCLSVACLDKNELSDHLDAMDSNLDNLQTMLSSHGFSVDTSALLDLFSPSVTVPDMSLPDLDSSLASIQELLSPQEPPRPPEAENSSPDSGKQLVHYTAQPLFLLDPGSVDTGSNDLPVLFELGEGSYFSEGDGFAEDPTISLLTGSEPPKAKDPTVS
sequence,measurement,setting,value
TTACCC,binding signal,FEV,"1.36 fold enrichment (6-mer frequency, TF over GST control)"
same,binding signal,ETV5,"1.36 fold enrichment (6-mer frequency, TF over GST control)"
same,binding signal,HSF1,"1.43 fold enrichment (6-mer frequency, TF over GST control)"
same,binding signal,SPIC,"1.4 fold enrichment (6-mer frequency, TF over GST control)"
same,binding signal,ELF4,"1.48 fold enrichment (6-mer frequency, TF over GST control)"
same,binding signal,ELK4,"1.38 fold enrichment (6-mer frequency, TF over GST control)"
same,binding signal,ETV2,"1.56 fold enrichment (6-mer frequency, TF over GST control)"
same,binding signal,ELF3,"1.14 fold enrichment (6-mer frequency, TF over GST control)"
same,binding signal,CRX,"1.95 fold enrichment (6-mer frequency, TF over GST control)"
same,binding signal,ETV1,"1.35 fold enrichment (6-mer frequency, TF over GST control)"
same,binding signal,ERF,"1.35 fold enrichment (6-mer frequency, TF over GST control)"
same,binding signal,ETV3L,"1.26 fold enrichment (6-mer frequency, TF over GST control)"
same,binding signal,ETS2,"1.42 fold enrichment (6-mer frequency, TF over GST control)"
same,binding signal,SPDEF,"1.33 fold enrichment (6-mer frequency, TF over GST control)"
same,binding signal,ETV7,"1.41 fold enrichment (6-mer frequency, TF over GST control)"
same,binding signal,ELF5,"1.43 fold enrichment (6-mer frequency, TF over GST control)"
same,binding signal,ETV3,"1.35 fold enrichment (6-mer frequency, TF over GST control)"
same,binding signal,ETV6,"1.29 fold enrichment (6-mer frequency, TF over GST control)"
